Reference: PubChem BioAssay AID434962 (The Scripps Research Institute Molecular Screening Center, 2010)
About 1,300 (0.41%) of roughly 320,000 compounds were called active. The sample as a whole holds a higher share of actives than the screen did. Values without a mark were called inactive.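 Rule for the calls: active = percent inhibition above the average of all tested compounds plus 3 SD, set per screening campaign (cut at about 16% in these data); inactive = the rest.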

Target: Insulin-degrading enzyme (Homo sapiens) (UniProt P14735)
Test: cellular IDE Abeta-cleavage inhibition – fluorescence polarization, HEK cells, FAbetaB substrate, primary screen (AID 434962);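 note: IDE supplied by intact live HEK cells; FP after avidin binding of uncleaved biotin substrate so inhibition keeps polarization high; 0% = DMSO wells and 100% = 60 µM reference IDE inhibitor Ii1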
Conditions: at 5.59 µM, stronger effect = higher value

Chain of Insulin-degrading enzyme (Homo sapiens) (P14735 whole entry, looked up): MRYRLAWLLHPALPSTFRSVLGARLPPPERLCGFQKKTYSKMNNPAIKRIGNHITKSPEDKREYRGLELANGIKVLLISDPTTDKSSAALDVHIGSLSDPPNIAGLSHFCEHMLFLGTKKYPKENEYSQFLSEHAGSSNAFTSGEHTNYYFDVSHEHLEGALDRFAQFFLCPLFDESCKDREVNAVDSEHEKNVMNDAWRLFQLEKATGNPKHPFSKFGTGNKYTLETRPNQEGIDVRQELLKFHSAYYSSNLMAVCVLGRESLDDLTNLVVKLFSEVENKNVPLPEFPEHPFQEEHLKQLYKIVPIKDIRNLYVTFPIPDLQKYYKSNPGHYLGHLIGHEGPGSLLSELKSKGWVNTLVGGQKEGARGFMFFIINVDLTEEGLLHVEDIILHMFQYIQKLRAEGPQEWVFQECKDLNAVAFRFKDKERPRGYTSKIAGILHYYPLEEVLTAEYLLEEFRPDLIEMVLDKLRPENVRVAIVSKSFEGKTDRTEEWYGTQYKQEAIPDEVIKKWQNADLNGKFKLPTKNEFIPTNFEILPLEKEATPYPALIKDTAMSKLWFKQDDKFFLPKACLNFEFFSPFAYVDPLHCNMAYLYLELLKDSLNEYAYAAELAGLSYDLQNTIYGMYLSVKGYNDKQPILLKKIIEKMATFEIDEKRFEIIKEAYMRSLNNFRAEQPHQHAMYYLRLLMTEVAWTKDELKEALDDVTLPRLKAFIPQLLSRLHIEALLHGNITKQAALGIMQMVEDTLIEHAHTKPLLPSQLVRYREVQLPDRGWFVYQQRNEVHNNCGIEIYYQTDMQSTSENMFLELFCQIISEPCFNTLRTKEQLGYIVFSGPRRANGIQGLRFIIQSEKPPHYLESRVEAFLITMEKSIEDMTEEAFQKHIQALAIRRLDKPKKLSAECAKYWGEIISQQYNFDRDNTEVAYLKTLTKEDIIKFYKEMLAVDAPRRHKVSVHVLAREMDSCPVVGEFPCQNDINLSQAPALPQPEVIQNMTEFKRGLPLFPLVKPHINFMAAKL

Row | SMILES | inhibition
1 | CCCCn1c(SCc2ncc(-c3ccccc3)o2)nc2cc(S(N)(=O)=O)ccc21 | 2.94%
2 | CCOC(=O)c1c(C)n(C)c2ccc(OC)c(NS(=O)(=O)CC)c12 | -2.79%
3 | COC1=C/C(=C/c2c(N)n3nc(CC(=O)N4CCOCC4)sc3nc2=O)C=CC1=O | 12.1%
4 | O=C(C1CCN(S(=O)(=O)Cc2ccccc2)CC1)N1CCCc2ccccc21 | 0.11%
5 | O=C(c1cccs1)n1nc(NCc2ccccc2)nc1NCc1ccccc1 | -0.3%
6 | O=S1(=O)CC(NCc2ccccc2)C(Nc2ccc(Cl)cc2)C1 (configuration not stated) | 0.58%
7 | COCCCNC(=O)/C=C/c1ccc(OCc2c(F)cccc2Cl)cc1 | 11.8%
8 | CCN(C(=O)CSc1nnnn1-c1ccc(OC)cc1)C1CCS(=O)(=O)C1 (configuration not stated) | -3.64%
9 | N#C/C(=C\c1ccc(-c2cccc([N+](=O)[O-])c2)o1)C(=O)NCCN1CCOCC1 | -0.08%
10 | O=C1N/C(=C/c2cccs2)C(=O)N1Cc1ccc(F)cc1 | -2.86%
11 | C=CCOc1cccc(C2C(C(=O)c3ccc(C)o3)=C(O)C(=O)N2c2nnc(C)s2)c1 (configuration not stated) | 24% (active)
12 | O=C(Nc1cccc(NC(=O)N2CCN(c3ccccc3)CC2)c1)N1CCN(c2ccccc2)CC1 | 3.98%
13 | CCOC(=O)Cn1c(=O)oc2cc(S(=O)(=O)N(C)Cc3ccco3)ccc21 | 3.15%
14 | CCOc1cc(-c2conc2N)cc(OCC)c1OCC | 0.37%
15 | FC(F)(F)c1ccc2c3n(nc2c1)CCN=C3c1ccc(Cl)cc1 | 1.01%
16 | COc1ccccc1C(=O)OCC(=O)Nc1cccc(S(=O)(=O)NC2=NCCCCC2)c1 | 0.13%
17 | Cc1cc(C(=O)NCCc2ccc(Cl)cc2)c(C)o1 | -1.15%
18 | Cc1cc([N+](=O)[O-])c(N2CCC[C@@H]2C(=O)O)c([N+](=O)[O-])c1 | 3.34%
19 | Oc1ccc(-c2onc3ccc(Cl)cc23)cc1 | 43.5% (active)
20 | O=C(NNS(=O)(=O)c1c(F)cc(F)c(Cl)c1F)C12CC3CC(CC(C3)C1)C2 | -2.1%
21 | COc1ccc(-c2[nH]ncc2/C=N/NC(=O)c2cc(Br)ccc2O)c(OC)c1 | 1.62%
22 | COc1cccc(CNC(=O)COc2cc(O)c3c(c2)OC(C)(C)CC3=O)c1 | 0.91%
23 | Cc1cccc(CSc2ccc(-c3cccs3)nn2)c1 | 4.68%

Row | SMILES | inhibition
24 | COc1ccc(Br)cc1C(=O)NC(=S)Nc1cc(-c2nc3ccccc3[nH]2)ccc1C | 24.5% (active)
25 | Cc1cccc(-n2c(Cc3cc(=O)[nH]c(=O)[nH]3)nnc2SCC(=O)Nc2cccc(C(F)(F)F)c2)c1 | 18.2% (active)
26 | O=Cc1c(Nc2ccccc2Cl)nc2ccccn2c1=O | -3.69%
27 | Cn1c(NC(=O)c2ccco2)c(-c2ccccc2Cl)c(=O)c2ccccc21 | -1.57%
28 | O=C(Cn1[nH]c(=O)c2ccccc2c1=O)Nc1cccc(-c2nnc3n2CCCCC3)c1 | 7.74%
29 | CC(=O)CC(CC(=O)NC1CCCCC1)c1ccccc1 (configuration not stated) | -6.38%
30 | O=C(NCCC1CCCCN1S(=O)(=O)c1ccccc1)C(=O)NCC1CCCO1 (configuration not stated) | 3.94%
31 | Cc1c(-c2cccc(Cl)c2)nc2ccccc2c1C(=O)OCC(=O)N(C)C1CCS(=O)(=O)C1 (configuration not stated) | 18.3% (active)
32 | Cc1ccc(S(=O)(=O)N2CCN(CC(=O)N/N=C/c3ccc(Br)s3)CC2)cc1 | 2.15%
33 | Cc1c(C)c2ccc(OCC(=O)N3CCC(C(=O)O)CC3)c(C)c2oc1=O | 9.3%
34 | CCOC(=O)CNc1nc(Cl)nc(Nc2ccc(OC)cc2OC)n1 | -1.6%
35 | COC(=O)c1sccc1-n1cccc1C(=O)C(=O)N1CCCCC1 | -0.4%
36 | CCOC(=O)CNC(=O)/C(=C\c1ccc(F)cc1)NC(=O)c1ccccc1 | -3%
37 | N#C/C(=C\c1ccc(O)c(O)c1)C(=O)NCc1ccccc1 | 30.2% (active)
38 | Cc1ccc(C)c(NS(=O)(=O)c2ccc(OCC(=O)NCc3cccnc3)cc2)c1 | 4.06%
39 | Cc1nnc(Sc2nc3c(c(=O)[nH]c(=O)n3C)n2Cc2ccccc2)s1 | 1.7%
40 | C=CCOc1ccccc1NC(=O)CN1C(=O)CNC1=O | -0.94%
41 | Cc1ccccc1Nc1nnc(SCC(=O)c2cc3ccccc3o2)s1 | 18.7% (active)
42 | CC1=CC(C)(C)Nc2ccc(OC(=O)C(Cc3ccccc3)N3C(=O)C4CCCCC4C3=O)cc21 (configuration not stated) | -5.52%
43 | COCc1[nH][nH]c(=O)c1C=Nc1ccc(F)cc1F | 1.29%
44 | CCN1CCN(C(=O)C2CCCN(S(=O)(=O)c3ccc(OC)c(OC)c3)C2)CC1 (configuration not stated) | -5.73%
45 | Cc1ccc(NC(=O)C2CCN(S(=O)(=O)c3ccc4c(c3)NC(=O)CO4)CC2)cc1C | -0.04%
46 | O=C(O)c1ccccc1C(=O)NC1=NN(c2ccccc2)CC1 | -0.6%

Row | SMILES | inhibition
47 | COc1ccccc1N(C)C(=O)c1cc(S(=O)(=O)N2CCc3ccccc32)cn1C | -0.28%
48 | O=C(CN1C(=O)C2C3CCC(C3)C2C1=O)Oc1ccc2ccccc2c1 (configuration not stated) | -0.24%
49 | Cc1ccc(CC(=O)Nc2ccc(S(=O)(=O)N3CCOCC3)cc2)cc1C | 3.81%
50 | CC1CCCC(NC(=O)COC(=O)[C@@H]2CC(O)CN2S(=O)(=O)c2ccc3c(c2)OCCO3)C1C (some centres not stated) | 2.16%
51 | N#C/C(=C/c1ccc(N2CCCCC2)o1)C(=O)NCCc1c[nH]c2ccccc12 | 151% (active)
52 | O=C1NC(c2ccccc2)=NC1(Nc1ccccn1)C(F)(F)F (configuration not stated) | -2.81%
53 | COc1cc(/C=C2/SC(=S)N(Cc3ccccc3)C2=O)cc(OC)c1O | 68.4% (active)
54 | O=C(Cn1nnc2ccccc2c1=O)Nc1cc(C(F)(F)F)ccc1N1CCOCC1 | 6.97%
55 | CC(C)(C)OC(=O)N[C@H](C(=O)OC(C)(C)C)c1ccc(Br)cc1 | 2.45%
56 | Oc1ccc(N=Cc2sc3ccccc3c2Cl)cc1 | 0.23%
57 | CCCn1c(N)c(C(=O)CSc2nc3ccccc3c(=O)n2-c2ccc(OC)cc2)c(=O)[nH]c1=O | -10.9%
58 | CC(C)COc1ccc(C(=O)NNC(=O)CCC(=O)c2cccs2)cc1 | -2.82%
59 | O=C(Nc1ccc(Cl)c(Cl)c1)N1CC=C(c2ccccc2)CC1 | 19.1% (active)
60 | FC(F)(F)Oc1ccc(-c2cn3cccnc3n2)cc1 | 6.48%
61 | Cc1c(CN2CC[C@@H](N3CCN(c4ccccn4)CC3)[C@H](O)C2)[nH]c2ccc(F)cc12 | -1.68%
62 | CCn1c(C)c(C)c2cc(C(=O)N3CCN(c4cccc(C)c4C)CC3)ccc21 | -0.11%
63 | COc1ccc(NS(=O)(=O)c2cc3c(cc2C)N(C(C)=O)CCO3)cc1 | 2.34%
64 | CN(C)CCCNC(=O)/C=C/c1ccc(OCc2c(F)cccc2Cl)cc1 | 5.4%
65 | CCC(C)(C)NC(=O)CN(C(=O)CCC(=O)Nc1nccs1)c1ccc2c(c1)OCO2 | -1.66%
66 | COc1ccc(C2C=C(c3ccc(Br)cc3)Nc3nc(NS(C)(=O)=O)nn32)cc1 (configuration not stated) | 76.7% (active)
67 | CCCNC(=O)N1CCN(C(=O)NCCC)CC1 | 4.47%
68 | Cc1ccccc1CN(c1ccc(C(=O)NCC2CCCO2)cc1)S(C)(=O)=O (configuration not stated) | 10.1%
69 | CC1=CC2=NC(=O)/C(=C/c3coc4ccccc4c3=O)C(=N)N2O1 | 62.1% (active)

Row | SMILES | inhibition
70 | N#Cc1c(N2CCCCC2)nc(N)c2c(N)nc(SCC(=O)O)cc12 | 7.07%
71 | CCCN(CCC)S(=O)(=O)c1ccc(C(=O)N2CC3CCC(CC3)C2)cc1 | -1.85%
72 | CN1CCC(=NNC(=O)c2ccc(N(Cc3ccc(Cl)cc3)S(C)(=O)=O)cc2)CC1 | 8.43%
73 | O=C(CSc1ncnc2sccc12)N1CCN(C(=O)c2cccs2)CC1 | 3.13%
74 | CN(C)c1ccc(/C=C2\NC(=S)N(Cc3ccccc3)C2=O)cc1 | 99.8% (active)
75 | COc1cc(NS(=O)(=O)c2ccc(NC(=S)NC(=O)c3ccc(Br)cc3)cc2)ncn1 | -2.01%
76 | CC1(C)Cc2cccc(OCC(N)=O)c2O1 | -2.75%
77 | CN(C(=O)COC(=O)c1cc(-c2ccco2)nc2ccccc12)C1CCS(=O)(=O)C1 (configuration not stated) | -3.18%
78 | COc1ccc(NS(=O)(=O)c2ccc(NC(=O)C(C)(C(F)(F)F)C(F)(F)F)cc2)nn1 | 6.58%
79 | CCCCN(C1CCS(=O)(=O)C1)S(=O)(=O)c1ccc(C(C)C)cc1 (configuration not stated) | 5.43%
80 | CCCNC(=O)CSc1nc(Cc2ccccc2)nc2ccccc12 | 4.52%
81 | CCCC(=O)Nc1c(O)c2ccccc2[nH]c1=O | 20.6% (active)
82 | CCCc1nc(SCC(=O)Nc2ccc(S(=O)(=O)N(C)C)cc2)c2ccccc2n1 | 38.4% (active)
83 | CCOC(=O)CC1C(=O)NCCN1c1nc2c(C)cccn2c(=O)c1/C=C1\SC(=S)N(C(C)CC)C1=O (configuration not stated) | 114% (active)
84 | C/C(=C/c1ccccc1)C(=O)N1CCN(c2ccccc2)CC1 | -2.17%
85 | CN(c1ccccc1)c1ccc(/C=c2\s/c(=C(/C#N)C(=O)C(C)(C)C)n(Cc3ccco3)c2=O)cc1 | 31% (active)
86 | CC(C)(C)C(=O)Nc1c(Br)c(C2CC2)nn1-c1ccccc1 | 0.92%
87 | CCc1ccccc1N(CC(=O)N1CCN(c2ccccc2F)CC1)S(C)(=O)=O | -4%
88 | Cc1ccc2c(c1)c1ncn(CCC3=CCCCC3)c(=O)c1n2C | 4.46%
89 | O=C(NNC(=O)c1ccc(-c2ccccc2)cc1)Nc1ccccc1 | 2.17%
90 | CNC[C@H]1Oc2c(NC(=O)C3CCCCC3)cccc2C(=O)N([C@H](C)CO)C[C@@H]1C | 8.42%
91 | CCN(CC(=O)Nc1c(F)cccc1F)C(=O)C1CCC1 | -0.82%
92 | O=C(Oc1ccc(Br)cc1)c1cccnc1 | 1.44%
